Most compounds without a hit are left out; they make up all but 8% or so of the library.
Lassa entry inh: qHTS for Inhibitors of binding or entry into cells for Lassa Virus. Lassa virus pseudotype entry inhibition, cell reporter. Potency, µM (series often up to 37.9 µM), most hits filed as inhibitors. 1.2% of 300,000 active. AID 540256, 2011; calls by dose curve; tested in HEK293 cells; note: nearly all actives have a fitted effect of over 50% in size
MARV entry inh: qHTS for inhibitors of binding or entry into cells for Marburg Virus | Marburg virus pseudotyped entry inhibition, cell reporter | Potency, µM (titrated, usually from 37.8 µM), usual class: inhibitors | 1.8% of 300,000 active; calls by dose curve; tested in HEK293 cells
HCV inh: qHTS Assay for Inhibitors of Hepatitis C Virus (HCV); Huh7.5.1 HCVcc-Cre infection, luciferase reporter, 44 h; Potency, µM (series often up to 41.8 µM), usual class: inhibitors; 3.4% of 340,000 active; active = well fitted inhibition curve with a large enough effect; inconclusive = small, poorly fitted or top-dose-only effect, or another doubt; inactive = no such curve, though single readings can be large or run the other way
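Antiviral activity was scored by luciferase reporter output from cells infected with HCVcc-Cre (~0.5 moi) in presence of compound, 44 h infection period, cells seeded 1,000/well 4 h prior.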
SARS PLpro yeast: qHTS of Yeast-based Assay for SARS-CoV PLP; Potency, µM (highest dose often 32.9 µM), hits mostly activators; 0.19% of 330,000 active; S. cerevisiae expressing SARS-CoV PLpro, growth rescue; calls by dose curve; note: nearly all actives have a fitted effect of over 55% in size
HCMV inh: qHTS Assay for inhibitors of the human cytomegalovirus (HCMV). HFF cells, HCMV-luciferase reporter, 72 h; active compounds read low. activity change, negative = inhibition, % at 57.5 µM. 4.5% of 410,000 active. AID 1259415, 2018; in the data active = activity change below about -60%; inconclusive = no clear call, values can overlap the other calls; inactive = above about -39%
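Screen run at 2 compound doses on HFFs infected with reporter HCMV, MOI 1 PFU/cell. Luciferase activity from cell lysates at 72 h post infection gave inhibition relative to buffer-only and Salinomycin wells.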
FMDV inh: High Throughput Screening for Foot and Mouth Disease Virus Antivirals | FMDV antiviral cell-based qHTS | Potency, µM (top dose mostly 57.9 µM), actives largely listed as inhibitors | 1.2% of 410,000 active | AID 1159524, 2015; calls by dose curve; tested in HEK293T cells; note: read-out not given here; nearly all actives have a fitted effect of over 45% in size
A number is an active result; 0 = inactive; ? = inconclusive; - = no result given; ! = not confirmed by another sample; [ ] = dose if it differs, or a comment.

SMILES	Lassa entry inh	MARV entry inh	HCV inh	SARS PLpro yeast	HCMV inh	FMDV inh
CCC1(O)C(=O)OCc2c1cc1n(c2=O)Cc2cc3cc(O)ccc3nc2-1 (stereo unspecified)	-	-	0	-	-107.1	0
O=S(=O)(c1ccc(OC(F)(F)F)cc1)N1CCC(c2nnnn2-c2ccc(F)cc2)CC1	0	0	-	-	-73.1	0
Cn1c(=O)oc2cc(S(=O)(=O)N3CCCC(C(=O)N4CCN(c5ccc(F)cc5)CC4)C3)ccc21 (stereo unspecified)	0	?	-	-	0	?
O=C(Nc1cc(Cl)cc(Cl)c1)c1cc(S(=O)(=O)NC2CCCC2)ccc1F	0	-	-	-	?	0
Cc1c(NC(=O)Nc2cc(F)c(F)cc2Cl)c(=O)n(-c2ccccc2)n1C	-	-	0	-	0	0
Cc1c(C(=O)N2CCCC(C)C2)sc2ncnc(NCCN3CCCCC3)c12 (stereo unspecified)	-	-	-	-	-	0
COc1ccc(C(=O)CC(=O)C(=O)Nc2cccc(C(C)=O)c2)cc1	0	0	0	0	0	0
O=C(c1ccncc1)c1ccc(N2CCN(C3CC(=O)N(Cc4cccs4)C3=O)CC2)cc1 (stereo unspecified)	-	-	?	0	0	25µM
CCc1ccc(S(=O)(=O)c2cn(C)c3cc(N4CCC(C)CC4)c(F)cc3c2=O)cc1	0	-	-	-	0	0
O=C(c1noc2c1CCCC2)N1CCCC(N2CCN(c3ccccc3F)CC2)C1 (stereo unspecified)	0	0	0	0	-	0
O=C(CN1CCN(S(=O)(=O)c2ccc(F)cc2)CC1)Nc1ccc2c(c1)OCCO2	0	0	0	0	0	0
COc1ccc(Cn2nnnc2C(c2ccccc2)N2CCN(C3CCCC3)CC2)cc1 (stereo unspecified)	0	7.1µM!	?	0	0	0
CCCCNCc1cc(Br)c(OCC(=O)N2CCOCC2)c(OC)c1	0	0	0	0	0	0
O=C(Nc1ccc(S(=O)(=O)N2CCCCC2)cc1)C1CCCN(C(=O)c2ccc(Cl)cc2)C1 (stereo unspecified)	0.29µM	?	0	0	-65	?
Nc1ncnc2c1nc(SCCO)n2Cc1ccccc1	-	0	0	0	-74	0
O=C(NCCc1ccc2c(c1)OCCO2)c1cccc(F)c1	0	0	?	0	-73.2	0
COc1ccc(-n2ncc(C(=O)N3CCN(C(=O)c4ccco4)CC3)c2C2CCN(C(=O)OC(C)(C)C)CC2)cc1	0	-	-	-	0	0
COC(=O)c1ccccc1S(=O)(=O)N1CCCC(c2nc3c(nnn3Cc3ccc(C)cc3)c(=O)[nH]2)C1 (stereo unspecified)	?	0	0	0	-77.5	0
O=C(Cc1ccccc1)N/N=C/c1ccc[nH]1	-	-	0	0	?	0
COc1ccc(N(Cc2cc3ccccc3[nH]c2=O)C(=O)C2CCCO2)cc1 (stereo unspecified)	0	0	0	0	-65	0
CC(CCC(=O)O)C1CC[C@H]2C3CCC4CC(=O)CCC4(C)[C@H]3CC(=O)C12C (stereo partly specified)	-	-	0	0	0	0
COc1ccc(C2C(C(=O)Nc3ccc(OC)c(OC)c3)c3ccccc3C(=O)N2C)cc1 (stereo unspecified)	-	?	0	0	0	0
c1ccc2nc(OCCN3CC3)ccc2c1	?	?	?	0	-64.0	0
COc1ccc(NC(=O)CSc2ccccc2)cn1	?	?	0	0	-103	0
Cc1ccc(-c2nnc(SCc3ccccc3F)o2)cc1	?	16.4µM	?	0	0	0
SMILES	Lassa entry inh	MARV entry inh	HCV inh	SARS PLpro yeast	HCMV inh	FMDV inh
FC(F)(F)c1cnc(NNC(=S)Nc2ccccc2Cl)c(Cl)c1	?	?	?	0	-100	10µM
Cc1cc(C(=O)CSc2nncs2)c(C)n1-c1ccc2c(c1)OCO2	0	0	?	0	-69.1	-
CCOC(=O)C1(CCCc2ccccc2)CCN(C(=O)C2=C(C)OCCO2)CC1	?	?	?	0	-69	0
CCOC(=O)c1cc(-c2ccccc2)n(CC(=O)NCc2ccccc2OC)c1C	7.08µM	-	-	-	-60.6	0
CCc1ccc(N2CC(C(=O)OCC(=O)Nc3ccc(C#N)cc3)CC2=O)cc1 (stereo unspecified)	-	-	0	0	0	0
Cc1nonc1NC(=O)CSc1nnc(N)s1	0	0	0	0	0	0
C=C(C)COc1ccc(-c2ncncc2-c2ccccc2OC)c(O)c1	0	?	?	0	-69	?
O=C(c1ccccc1)c1coc2ccc(O)c(Cl)c12	0	0	-	0	0	0
CCOC(=O)c1c(NC(=O)c2cccs2)sc(C(=O)N2CCOCC2)c1C	0	0	0	-	0	0
O=C(Nc1ccccn1)c1cc2ccccc2o1	4.6µM	?	0	0	0	-
CCN(CC)CCN(Cc1cc2cc(C)cc(C)c2[nH]c1=O)C(=S)NCc1ccco1	0	?	0	0	?	0
O=C(CCc1ccc(O)cc1)c1c(O)cc(O)cc1O	?	?	0[8.37 µM]	0	0	0
CN(C)CCCN1c2ccccc2CCc2ccc(Cl)cc21	?	11µM	?	0	-67	0
Cc1cc(C(=O)Cn2nnc(-c3ccc(Cl)cc3)n2)c(C)n1CC1CCCO1 (stereo unspecified)	?	0	7.9µM	0	?	-
Cc1ccc(C(=O)CSc2nc3ccccc3o2)cc1	0	0	0	0	-61	-
CCOC(=O)c1ccc(N2CCN(c3cc(Cl)ccc3C)CC2)c(NC(=O)Nc2ccc(OCC)cc2)c1	0	-	-	-	0	0
N#C/C(=C(/O)COC(=O)c1ccc(O)cc1)c1nc2ccccc2[nH]1	-	-	0	0	0	0
COc1cc(/C=C2\SC(=S)N(CCC(=O)Nc3ccccc3O)C2=O)cc(OC)c1OC	-	-	?	0	-69	?
CSc1nc(O)c(C(c2ccc(O)cc2)c2c(O)nc(SC)[nH]c2=O)c(=O)[nH]1	-	-	0	0	-69	0
COc1ccc(-c2ncncc2-c2ccc(Cl)cc2)c(O)c1	0	?	0	0	0	0
CCCC(=O)Nc1nnc(SCC)s1	0	0	0	0	0	0
COc1ccc(/C=C2\SC(=S)N(CCC(=O)NC3C=CS(=O)(=O)C3)C2=O)cc1 (stereo unspecified)	-	-	?	0	-79.7	0
S=C(c1cn(CCOc2cccc3ccccc23)c2ccccc12)N1CCCC1	0	0	?	0	-77	?
O=C1CC(C(=O)N2CCN(c3ccccc3O)CC2)CN1Cc1ccccc1 (stereo unspecified)	0	0	0	0	0	?
CCOc1ccc(S(=O)(=O)N2CCCCC2)cc1NC(=O)CN1C(=O)NC(CC)(c2ccccc2)C1=O (stereo unspecified)	?	?	?	0	0	0
COc1ccccc1N1CCN(C(=O)C2CCCN(S(=O)(=O)c3ccc4c(c3)CCCN4C(C)=O)C2)CC1 (stereo unspecified)	?	11µM	10µM	0	-89!	28µM

Screening data from PubChem BioAssay.
